According to the supplement of paper PMC10849652:
Targets with a hit are over-represented here; the source holds about 7,900 in all. About 0.6% of all pairs of compound and target were hits.

How the values were obtained:
Assay in all cases: log2 fold change, soluble protein after heating vs DMSO (PISA); higher = thermal stabilisation; K562 cells, 10 uM, 30 min; active = over 0.2 and 3.5 SD of the protein, either way, in both replicates (recomputed)
[1] = compound: C1=CC=C(C=C1)[C@H](COC2=CC3=C(C=C2)NC(=O)N3)NC(=O)C4=CC=CN(C4=O)CC5=CC(=C(C=C5)F)F
In short: (§1)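 Soluble protein was quantified by TMTpro 16plex LC-MS/MS after channel sums were equalised. It was obtained as the supernatant after 21,000xg for 90 min from pooled aliquots of K562 cells (2×10^6 cells/mL, 10 μM compound, 30 min) heated for 3 min across 48°C-58°C and extracted in PBS with 0.5% NP-40 at 4°C. Thermal stability values are relative to control samples and come from duplicates. They are given as log2 fold changes.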

[2] = compound: CC1=C2C(=CC=C1)N=C(N(C2=O)C3=CC=CC=C3C)CN4C=NC5=C(N=CN=C54)N
In short: as §1

[3] = compound: Cc1sc2c(c1C)C(c1ccc(Cl)cc1)=N[C@@H](CC(=O)OC(C)(C)C)c1nnc(C)n1-2
In short: as §1

[4] = compound: CC1=C(SC2=C1C(=N[C@H](C3=NN=C(N32)C)CC(=O)N)C4=CC=C(C=C4)Cl)C
In short: as §1

[5] = compound: c1ccc([C@@H]2C[C@H]2NC2CCNCC2)cc1
In short: as §1

Measured: log2 fold change

PPP1R12C (UniProt Q9BZL4)
Chain of UniProt Q9BZL4 (Q9BZL4 whole entry, looked up): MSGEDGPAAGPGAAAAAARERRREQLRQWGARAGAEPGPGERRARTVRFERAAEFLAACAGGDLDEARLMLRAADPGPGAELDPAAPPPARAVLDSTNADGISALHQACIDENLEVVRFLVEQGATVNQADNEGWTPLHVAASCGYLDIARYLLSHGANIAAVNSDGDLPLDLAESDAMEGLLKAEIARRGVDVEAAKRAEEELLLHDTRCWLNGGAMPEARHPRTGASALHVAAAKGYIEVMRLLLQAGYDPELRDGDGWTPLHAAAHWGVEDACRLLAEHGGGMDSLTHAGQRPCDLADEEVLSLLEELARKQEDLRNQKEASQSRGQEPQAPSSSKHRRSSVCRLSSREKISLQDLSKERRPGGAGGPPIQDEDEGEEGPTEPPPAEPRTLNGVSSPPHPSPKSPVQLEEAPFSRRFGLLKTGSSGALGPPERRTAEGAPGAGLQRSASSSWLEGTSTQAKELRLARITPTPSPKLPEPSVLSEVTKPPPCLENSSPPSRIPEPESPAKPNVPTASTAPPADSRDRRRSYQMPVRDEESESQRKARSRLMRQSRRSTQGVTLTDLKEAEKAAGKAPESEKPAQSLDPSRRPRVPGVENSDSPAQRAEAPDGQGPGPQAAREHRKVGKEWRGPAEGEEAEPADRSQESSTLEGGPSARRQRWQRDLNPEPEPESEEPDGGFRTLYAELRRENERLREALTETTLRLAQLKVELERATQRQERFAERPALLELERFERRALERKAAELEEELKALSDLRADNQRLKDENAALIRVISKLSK
inactive: [1] -0.16 | [2] 0.05 | [3] 0.053

PAN2 (UniProt Q504Q3)
inactive: [1] -0.298 | [2] 0.053

PRR14L (UniProt Q5THK1)
Chain of UniProt Q5THK1 (Q5THK1 whole entry, looked up): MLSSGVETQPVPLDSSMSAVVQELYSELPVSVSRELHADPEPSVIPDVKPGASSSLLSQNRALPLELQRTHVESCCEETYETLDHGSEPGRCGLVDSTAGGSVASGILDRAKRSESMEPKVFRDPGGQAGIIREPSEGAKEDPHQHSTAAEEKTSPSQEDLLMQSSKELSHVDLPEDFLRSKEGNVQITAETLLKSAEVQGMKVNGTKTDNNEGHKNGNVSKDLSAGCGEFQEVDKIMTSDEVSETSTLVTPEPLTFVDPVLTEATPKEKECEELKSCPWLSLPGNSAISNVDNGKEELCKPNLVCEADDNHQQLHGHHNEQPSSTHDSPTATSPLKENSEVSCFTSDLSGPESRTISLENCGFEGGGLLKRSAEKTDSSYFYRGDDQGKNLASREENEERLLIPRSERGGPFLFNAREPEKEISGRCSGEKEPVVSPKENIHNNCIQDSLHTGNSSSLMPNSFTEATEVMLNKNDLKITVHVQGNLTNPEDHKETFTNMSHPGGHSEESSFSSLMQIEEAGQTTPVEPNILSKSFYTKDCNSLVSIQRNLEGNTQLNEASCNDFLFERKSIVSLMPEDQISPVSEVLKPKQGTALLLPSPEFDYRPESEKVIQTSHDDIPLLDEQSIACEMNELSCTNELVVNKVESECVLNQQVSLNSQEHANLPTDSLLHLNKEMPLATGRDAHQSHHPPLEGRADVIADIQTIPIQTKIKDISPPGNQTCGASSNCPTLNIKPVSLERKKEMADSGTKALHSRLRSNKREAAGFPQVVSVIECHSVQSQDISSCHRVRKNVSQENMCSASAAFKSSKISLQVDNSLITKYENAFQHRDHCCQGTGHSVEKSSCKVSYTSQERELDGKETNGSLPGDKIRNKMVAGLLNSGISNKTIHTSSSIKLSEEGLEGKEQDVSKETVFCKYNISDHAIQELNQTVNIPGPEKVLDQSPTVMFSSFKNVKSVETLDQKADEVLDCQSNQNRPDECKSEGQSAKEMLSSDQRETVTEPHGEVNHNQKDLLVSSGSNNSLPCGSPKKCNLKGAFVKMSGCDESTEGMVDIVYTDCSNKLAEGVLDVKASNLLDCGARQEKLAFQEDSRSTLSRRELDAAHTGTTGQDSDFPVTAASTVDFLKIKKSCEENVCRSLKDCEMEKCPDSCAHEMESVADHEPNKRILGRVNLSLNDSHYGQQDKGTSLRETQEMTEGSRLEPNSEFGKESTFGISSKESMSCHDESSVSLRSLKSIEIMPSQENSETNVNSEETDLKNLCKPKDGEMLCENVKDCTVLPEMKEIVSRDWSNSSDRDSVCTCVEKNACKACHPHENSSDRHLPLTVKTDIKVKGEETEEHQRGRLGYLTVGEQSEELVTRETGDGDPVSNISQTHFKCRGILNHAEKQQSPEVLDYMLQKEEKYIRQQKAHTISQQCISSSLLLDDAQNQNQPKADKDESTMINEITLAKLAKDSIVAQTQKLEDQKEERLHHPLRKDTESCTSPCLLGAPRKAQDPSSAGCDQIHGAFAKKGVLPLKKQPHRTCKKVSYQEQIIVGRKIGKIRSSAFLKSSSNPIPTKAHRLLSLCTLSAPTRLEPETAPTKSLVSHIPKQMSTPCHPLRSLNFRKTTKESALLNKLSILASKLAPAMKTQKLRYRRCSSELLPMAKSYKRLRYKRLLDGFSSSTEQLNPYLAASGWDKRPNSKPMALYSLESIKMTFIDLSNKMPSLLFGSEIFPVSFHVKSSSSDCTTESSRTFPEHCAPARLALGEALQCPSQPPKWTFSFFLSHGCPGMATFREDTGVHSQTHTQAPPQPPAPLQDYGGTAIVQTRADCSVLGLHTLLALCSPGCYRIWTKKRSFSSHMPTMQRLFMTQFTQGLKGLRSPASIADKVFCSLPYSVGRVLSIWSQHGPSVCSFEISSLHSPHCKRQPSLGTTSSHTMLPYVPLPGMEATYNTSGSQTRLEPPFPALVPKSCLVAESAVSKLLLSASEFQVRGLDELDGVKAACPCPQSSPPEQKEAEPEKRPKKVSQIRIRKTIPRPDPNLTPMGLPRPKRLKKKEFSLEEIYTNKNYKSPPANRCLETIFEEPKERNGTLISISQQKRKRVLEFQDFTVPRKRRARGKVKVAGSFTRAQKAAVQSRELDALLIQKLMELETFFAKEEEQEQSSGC
inactive: [4] -0.052 | [2] 0.312 | [3] 0.042 | [5] 0.103

PCF11 (UniProt O94913)
inactive: [1] -0.319 | [4] -0.02 | [2] 0.068 | [5] 0.006

PPP2R5B (UniProt Q15173)
inactive: [1] -0.058 | [2] -0.098

PDE4DIP (UniProt E9PS60)
inactive: [4] 0.013 | [2] -0.209 | [5] -0.069

PSMC6 (UniProt P62333)
Chain of UniProt P62333 (P62333 whole entry, looked up): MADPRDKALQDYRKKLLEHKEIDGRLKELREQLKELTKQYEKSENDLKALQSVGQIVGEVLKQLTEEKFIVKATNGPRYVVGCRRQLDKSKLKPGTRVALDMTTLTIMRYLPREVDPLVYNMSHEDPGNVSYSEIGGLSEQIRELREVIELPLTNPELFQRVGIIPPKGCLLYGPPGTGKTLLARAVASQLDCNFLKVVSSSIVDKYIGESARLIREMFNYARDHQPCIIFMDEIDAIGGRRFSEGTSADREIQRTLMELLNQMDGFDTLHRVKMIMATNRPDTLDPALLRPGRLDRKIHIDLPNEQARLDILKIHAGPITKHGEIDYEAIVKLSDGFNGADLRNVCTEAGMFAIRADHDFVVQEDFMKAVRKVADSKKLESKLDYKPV
inactive: [1] 0.04 | [4] -0.087 | [2] -0.037 | [3] 0.017 | [5] 0.006

PSMB9 (UniProt P28065)
Chain of UniProt P28065 (P28065 whole entry, looked up): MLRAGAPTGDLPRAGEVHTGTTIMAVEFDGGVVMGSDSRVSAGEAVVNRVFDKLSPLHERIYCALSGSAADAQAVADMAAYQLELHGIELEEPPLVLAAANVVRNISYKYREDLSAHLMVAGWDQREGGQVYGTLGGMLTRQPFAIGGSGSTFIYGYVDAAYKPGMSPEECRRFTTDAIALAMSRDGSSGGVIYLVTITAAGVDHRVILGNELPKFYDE
inactive: [1] 0.182 | [4] 0.138 | [2] 0.179 | [5] -0.203

PEX5 isoform 4 (UniProt P50542)
inactive: [4] -0.147 | [2] 0.043 | [3] 0.059 | [5] 0.006

PUM1 isoform 3 (UniProt Q14671)
inactive: [1] 0.004 | [4] -0.036 | [2] 0.056 | [3] 0.025 | [5] -0.049

PDE12 (UniProt Q6L8Q7)
Chain of UniProt Q6L8Q7 (Q6L8Q7 whole entry, looked up): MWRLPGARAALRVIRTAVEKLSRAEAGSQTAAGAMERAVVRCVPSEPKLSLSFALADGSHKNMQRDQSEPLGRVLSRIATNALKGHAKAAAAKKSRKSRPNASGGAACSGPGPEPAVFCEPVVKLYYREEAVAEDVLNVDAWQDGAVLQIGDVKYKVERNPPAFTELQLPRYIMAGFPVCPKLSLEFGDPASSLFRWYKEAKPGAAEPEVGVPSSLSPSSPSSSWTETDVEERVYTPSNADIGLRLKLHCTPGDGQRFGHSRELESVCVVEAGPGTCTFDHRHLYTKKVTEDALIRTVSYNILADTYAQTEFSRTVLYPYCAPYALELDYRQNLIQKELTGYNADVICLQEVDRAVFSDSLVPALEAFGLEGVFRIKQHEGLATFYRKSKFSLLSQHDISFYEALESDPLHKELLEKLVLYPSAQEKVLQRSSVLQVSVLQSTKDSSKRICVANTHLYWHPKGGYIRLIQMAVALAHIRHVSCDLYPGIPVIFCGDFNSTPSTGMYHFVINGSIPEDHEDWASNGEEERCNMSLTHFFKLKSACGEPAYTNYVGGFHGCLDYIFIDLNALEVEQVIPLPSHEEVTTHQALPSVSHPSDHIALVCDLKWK
inactive: [1] -0.003 | [4] 0.059 | [2] 0.12 | [3] -0.05 | [5] -0.094

PMPCB (UniProt O75439)
Chain of UniProt O75439 (O75439 whole entry, looked up): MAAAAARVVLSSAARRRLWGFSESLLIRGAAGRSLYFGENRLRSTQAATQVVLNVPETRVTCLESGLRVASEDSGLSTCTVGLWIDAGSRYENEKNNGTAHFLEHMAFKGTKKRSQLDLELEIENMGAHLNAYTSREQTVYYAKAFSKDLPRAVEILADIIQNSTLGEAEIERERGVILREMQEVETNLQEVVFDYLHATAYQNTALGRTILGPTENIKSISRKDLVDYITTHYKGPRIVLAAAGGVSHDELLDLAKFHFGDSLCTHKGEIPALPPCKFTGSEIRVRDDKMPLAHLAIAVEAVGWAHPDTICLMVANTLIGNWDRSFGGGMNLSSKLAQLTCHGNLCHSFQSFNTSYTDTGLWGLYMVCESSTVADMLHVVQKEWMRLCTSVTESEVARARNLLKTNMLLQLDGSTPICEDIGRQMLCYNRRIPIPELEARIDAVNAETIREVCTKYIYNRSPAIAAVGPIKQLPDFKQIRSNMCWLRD
inactive: [1] 0.005 | [4] 0.111 | [2] 0.01 | [3] 0.012 | [5] -0.053

PSMC3 (UniProt E9PLG2)
inactive: [1] 0.03 | [2] -0.056 | [3] 0.252

PRKD3 (UniProt O94806)
inactive: [1] -0.103 | [4] 0.044 | [2] -0.007 | [5] -0.097
